HPGD inh: HPGD (human) dehydrogenase inhibition. P15428. purified HPGD, NADH fluorescence kinetic, PGE2 substrate. Potency, µM, for inactives: at the top dose activity change, negative = inhibition, hits mostly inhibitors. actives 4.3% (n = 150,000); active = well fitted inhibition curve with a large enough effect, not every such curve was filed as active; inconclusive = small, poorly fitted or top-dose-only effect, or another doubt; inactive = no such curve, though single readings can be large or run the other way; also: potency is read from the fitted curve at half-maximal effect; % is scaled to controls: 0 for no effect and ±100 for the full control effect
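NADH formation kinetics: reaction with 30 uM PGE2 and 1 mM NAD+ (final), 20 nM enzyme, Tris-HCl pH 8 with Tween 20, after 15 min compound preincubation at room temperature. Fluorescence change, last versus first of five reads.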
HttQ103 aggreg: mutant huntingtin aggregation inhibition | actives 1.1% (n = 220,000) | Potency, µM (highest dose often 46.1 µM), for inactives: at the highest dose activity change, negative = inhibition, actives largely listed as inhibitors | AID 1688 | PC12 HttQ103-GFP aggregates, Acumen cytometry, 40 h; also: potency is read from the fitted curve at half-maximal effect; % is scaled to controls: 0 for no effect and ±100 for the full control effect; nearly all actives have a fitted effect of over 60% in size
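Aggregates are detected as GFP objects 1–25 µm with signal 6 STDEV over background in lysates of induced PC12 cells. These carry Huntingtin exon 1 with 103 glutamines fused to GFP under an ecdysone promoter; compounds titrated.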
ALDH1A1 inh: inhibitors of human aldehyde dehydrogenase 1A1; Purified ALDH1A1, NADH fluorescence, propionaldehyde substrate; Potency, µM (highest dose often 75.3 µM), for the others: at the highest dose activity, negative = inhibition, hits mostly inhibitors; AID 1030; P00352; actives 7.3% (n = 220,000); active = well fitted inhibition curve with a large enough effect, not every such curve was filed as active; inconclusive = small, poorly fitted or top-dose-only effect, or another doubt; inactive = no such curve, though single readings can be large or run the other way;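 also: potency is read from the fitted curve at half-maximal effect; plate controls were no enzyme wells and a reference inhibitor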
Target sequence (P00352 whole entry, looked up): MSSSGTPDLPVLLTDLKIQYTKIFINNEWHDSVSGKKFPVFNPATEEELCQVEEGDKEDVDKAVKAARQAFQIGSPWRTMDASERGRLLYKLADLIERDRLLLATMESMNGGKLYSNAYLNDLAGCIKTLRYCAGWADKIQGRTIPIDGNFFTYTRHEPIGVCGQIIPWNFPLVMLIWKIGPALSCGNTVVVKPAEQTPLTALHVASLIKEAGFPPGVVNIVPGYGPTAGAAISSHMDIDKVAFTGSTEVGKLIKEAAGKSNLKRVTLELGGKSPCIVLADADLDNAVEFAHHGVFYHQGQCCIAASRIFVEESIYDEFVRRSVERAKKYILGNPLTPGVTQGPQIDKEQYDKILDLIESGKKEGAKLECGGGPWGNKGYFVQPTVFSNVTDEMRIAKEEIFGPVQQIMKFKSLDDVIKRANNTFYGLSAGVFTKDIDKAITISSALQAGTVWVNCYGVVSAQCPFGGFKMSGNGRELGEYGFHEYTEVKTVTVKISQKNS
IMPase cell inh: IMPase inhibition in cells; 120,000 tested, under 10 active; CHO-M1 cells, IP1 accumulation, HTRF TR-FRET ratio; inhibition (IP1 accumulation), % at 46.1 µM; AID 901; active = well fitted curve in the direction sought with a large enough effect in the signal ratio, not every such curve was filed as active; inconclusive = small, poorly fitted or top-dose-only effect, or a change in a side signal; inactive = no such curve, though single readings can be large or run the other way; the % refers to the signal ratio;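 also: cells stimulated with carbachol in lithium chloride buffer; plate controls were DMSO basal wells for no effect and reference inhibitor wells for full effect; higher means more IMPase inhibition seen as more IP1 and lower FRET ratio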
Target sequence (P97697 whole entry, looked up): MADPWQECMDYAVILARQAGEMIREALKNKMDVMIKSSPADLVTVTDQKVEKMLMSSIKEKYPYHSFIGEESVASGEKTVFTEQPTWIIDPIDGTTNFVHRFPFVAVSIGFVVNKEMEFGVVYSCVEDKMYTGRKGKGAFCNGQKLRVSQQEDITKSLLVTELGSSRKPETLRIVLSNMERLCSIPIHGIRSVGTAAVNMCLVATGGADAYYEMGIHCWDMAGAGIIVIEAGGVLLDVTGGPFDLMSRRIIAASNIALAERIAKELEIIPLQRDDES
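Seeded CHO-M1 cells were dosed with compound at up to 46 uM, stimulated with carbachol for 30 min, then lysed in IP-One detection reagents. Higher IP1 lowers the TR-FRET signal.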
HTT ATP protect: protects HTT-Q103 PC12 cells, measured by ATP; PC12 HTT-Q103 induced, cytoprotection, ATP luminescence, 40 h; Potency, µM (series often up to 56.4 µM), without a hit: cytoprotection (ATP increase), actives largely listed as activators; actives 0.14% (n = 230,000); also: potency is read from the fitted curve at half-maximal effect; % of control where 0% means no effect; nearly all actives have a fitted effect of over 45% in size
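Compounds added alongside 100 nM tebufenozide, which induces toxic Q103 huntingtin exon 1-GFP in stable PC12 cells; surviving cells quantified by luminescent ATP measurement. Medium: phenol red-free DMEM, 5% equine and 5% calf serum.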
IMPase Li inh: membrane-permeable IMPase blocker, potentiated with lithium | Potency, µM (top dose mostly 59.4 µM), for inactives: top-dose activity, negative = IMPase inhibition, usual class: inhibitors | AID 1457 | actives 0.35% (n = 210,000) | CHO-M1 cells, IP1 TR-FRET (IP-One), carbachol + lithium;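 also: IP1 builds up when IMPase is blocked and the TR-FRET signal falls; potency is read from the fitted curve at half-maximal effect; plate controls were basal vehicle for no effect and high inhibitor control for full effect; nearly all actives have a fitted effect of over 50% in size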
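Concentration–response in CHO-M1 cells, lithium-potentiated; 30 min at 37C. IP1 detected by competitive TR-FRET after 10 min lysis at RT. Hill-fitted AC50.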
Numbers without * were called inactive; [ ] = another dose, or the depositor's remark. Shown are actives, neighbours in structure and some others; about 9.4% of the full set was active somewhere. Unless noted, calls follow the shape of the dose curve; as a rule, active = well fitted curve in the direction sought with a large enough effect; inconclusive = small, poorly fitted or top-dose-only effect, or another doubt; inactive = no such curve, though single readings can be large; an effect the other way counts as inactive or inconclusive.

What do the screens show for `CCCCNC(=O)C(c1ccc(OCC(=O)OC)c(C(=O)OC)c1)N(CCc1ccccc1)C(=O)CCCCCN1C(=O)NC(c2ccc(-c3ccccc3)cc2)C(C(=O)OCc2ccccc2)=C1C` (stereo not drawn)?
HPGD inh: -8%; HttQ103 aggreg: -26%[9.22 µM]; ALDH1A1 inh: 3%; HTT ATP protect: 3%[10 µM]; IMPase Li inh: -9%

What do the screens show for `C=CCN1C(=O)/C(=C/c2ccc(OCC(=O)O)cc2)S/C1=N/c1nccs1`?
HPGD inh: -19%; HttQ103 aggreg: 16%; ALDH1A1 inh: 5µM*; IMPase Li inh: -9%

How did CCNc1ncc2nc(-c3cccs3)c(=O)n(CCc3ccccc3)c2n1 do in these assays?
ALDH1A1 inh: -1%; HTT ATP protect: 1.4µM*; IMPase Li inh: inconclusive

What do the screens show for `O=C(NCc1cccc(Cl)c1)c1ccc2c(c1)OCO2`?
HPGD inh: -26%; HttQ103 aggreg: -6%; ALDH1A1 inh: 2%; IMPase cell inh: 13; HTT ATP protect: 1%[10 µM]; IMPase Li inh: 2%

Results for COc1ccc(C(=S)N2CCCC2)cc1OC ?
HPGD inh: -15%; HttQ103 aggreg: -5%; ALDH1A1 inh: 10%; IMPase cell inh: 1; HTT ATP protect: -7%; IMPase Li inh: 22%[38.3 µM]

How did O=C(NC1CCCCCC1)c1cccs1 do in these assays?
HPGD inh: 25µM*; HttQ103 aggreg: 6%; ALDH1A1 inh: inconclusive; IMPase cell inh: -2; HTT ATP protect: -9%[10 µM]; IMPase Li inh: 28%[38.3 µM]

How did Cc1ccccc1C(=O)NC(=S)NCc1cccnc1 do in these assays?
HttQ103 aggreg: 7%[9.22 µM]; ALDH1A1 inh: 0%; HTT ATP protect: 0%[10 µM]; IMPase Li inh: 0%

Results for COc1ccc(C(=O)N2CCC3(CCCN(Cc4ccc(C#N)cc4)C3)CC2)cc1 ?
HPGD inh: -11%; ALDH1A1 inh: -10%; HTT ATP protect: 7%; IMPase Li inh: 27%

Results for O=C(Nc1ccc2c(c1)OCO2)c1cccs1 ?
HPGD inh: 25µM*; HttQ103 aggreg: -2%; ALDH1A1 inh: inconclusive; IMPase cell inh: 22; HTT ATP protect: -73%; IMPase Li inh: -6%[38.3 µM]

What do the screens show for `COc1ccc(NC(=O)c2cc(C(C)C)on2)c(OC)c1`?
HPGD inh: inconclusive; HttQ103 aggreg: 13%; ALDH1A1 inh: 4µM*; IMPase cell inh: 3; HTT ATP protect: -4%[10 µM]; IMPase Li inh: 28%[38.3 µM]

How did N#Cc1ccc(CS(=O)(=O)c2ccccc2)cc1 do in these assays?
HPGD inh: -7%; ALDH1A1 inh: 0%; HTT ATP protect: -1%; IMPase Li inh: 13%

What do the screens show for `CC(=O)C1C(=O)c2c(cccc2[N+](=O)[O-])C1=Nc1ccc(S(N)(=O)=O)cc1` (stereo not drawn)?
HttQ103 aggreg: -6%[9.22 µM]; ALDH1A1 inh: 22µM*; HTT ATP protect: 6%[10 µM]; IMPase Li inh: 3%

What do the screens show for `COc1ccc(-c2nnc3ccc(SC)nn23)cc1`?
HPGD inh: 32µM*; HttQ103 aggreg: inconclusive; ALDH1A1 inh: inconclusive; IMPase cell inh: 9; HTT ATP protect: -22%; IMPase Li inh: -17%[38.3 µM]

Results for CCOc1ccc(CN(CCC#N)C(=S)NC(=O)c2ccccc2)cc1 ?
HPGD inh: -9%; HttQ103 aggreg: 1%; ALDH1A1 inh: inconclusive; IMPase cell inh: -1; HTT ATP protect: 5%[10 µM]; IMPase Li inh: 0%

How did Cc1ccc(C2CC(=O)Oc3cc(C)c(Br)c(C)c32)cc1 (stereo not drawn) do in these assays?
HPGD inh: -7%; ALDH1A1 inh: 13%; HTT ATP protect: inconclusive; IMPase Li inh: 15%

How did COc1ccc(NC(=S)NCCSc2ccc(Cl)cc2)c(OC)c1 do in these assays?
HPGD inh: 16µM*; HttQ103 aggreg: inconclusive; ALDH1A1 inh: 20µM*; IMPase cell inh: 2; HTT ATP protect: 19%[10 µM]; IMPase Li inh: 25%

What do the screens show for `O=[N+]([O-])c1cccc(C2=N[C@@H](Cc3ccccc3)CO2)c1`?
HPGD inh: -14%; ALDH1A1 inh: inconclusive; HTT ATP protect: -18%; IMPase Li inh: -6%

How did Nc1ccc(C(=O)C(=O)c2ccc(N)cc2)cc1 do in these assays?
HttQ103 aggreg: 18%[9.22 µM]; HTT ATP protect: 31%[10 µM]

What do the screens show for `CN1CCN(C(=S)c2ccc(Br)cc2)CC1`?
HttQ103 aggreg: -2%; ALDH1A1 inh: -39%; IMPase cell inh: 6; HTT ATP protect: -7%[10 µM]

Results for COc1ccc(CCNC(=O)CCn2c(SCC#N)nc3ccccc3c2=O)cc1OC ?
HPGD inh: -2%; HttQ103 aggreg: 1%; ALDH1A1 inh: 20µM*; IMPase cell inh: 10; HTT ATP protect: 15%; IMPase Li inh: -20%[38.3 µM]

What do the screens show for `CC1(C)CC(=O)C(Sc2ccccc2)=C(O)C1`?
HttQ103 aggreg: -5%[9.22 µM]; ALDH1A1 inh: 20µM*; HTT ATP protect: 14%[10 µM]

Results for CC1C/C(=C\c2cccnc2)C(=O)/C(=C/c2cccnc2)C1 (stereo not drawn) ?
HPGD inh: -10%; HttQ103 aggreg: 3.5µM*; ALDH1A1 inh: -11%; HTT ATP protect: -24%[10 µM]; IMPase Li inh: 9%

How did O=C(NC12CC3CC(CC(C3)C1)C2)c1cc([N+](=O)[O-])ccc1N1CCOCC1 do in these assays?
HttQ103 aggreg: -10%[9.22 µM]; ALDH1A1 inh: 13µM*; HTT ATP protect: -7%[10 µM]; IMPase Li inh: 11%

Results for COc1cc(NS(=O)(=O)c2ccc(NC(=S)NC(=O)c3sc4ccccc4c3Cl)cc2)nc(OC)n1 ?
HPGD inh: 25µM*; HttQ103 aggreg: -25%; ALDH1A1 inh: 11µM*; IMPase cell inh: inconclusive; HTT ATP protect: 12%[10 µM]; IMPase Li inh: -17%

How did CN(C)Cc1ccccc1-c1ccc2ncnc(NC3CC3)c2c1 do in these assays?
HPGD inh: -28%; ALDH1A1 inh: -4%; HTT ATP protect: 14%; IMPase Li inh: 4%

What do the screens show for `CC(C)NC(=O)N1CC[C@@]2(CCCN(S(C)(=O)=O)C2)C1`?
HPGD inh: -3%; ALDH1A1 inh: 5%; HTT ATP protect: inconclusive; IMPase Li inh: -4%

How did COc1ccc(C(CNC(=O)c2ccc(S(=O)(=O)N(C)C)cc2)N2CCCC2)cc1 (stereo not drawn) do in these assays?
HttQ103 aggreg: 6%; ALDH1A1 inh: 4.5µM*; HTT ATP protect: -4%; IMPase Li inh: 16%

How did Cc1ccc(NC(=O)COc2ccc3oc4c(c3c2)CCCC4)c(C)c1 do in these assays?
IMPase cell inh: 5

Screening results from PubChem.
